This is part of a sample that, as a whole, favours compounds with a hit. Of some 83,000 tested, about 20% had one in any assay.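 Results are percent growth after 48 hours of single-concentration exposure. 100 means growth as in untreated cells, lower positive values show inhibition; negative values down to -100 show cell death.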 A number with no mark means an inactive call. The source made the active and inactive calls. The calls were made as follows: active = growth percent below 10; inactive = the rest.
System: MDA-MB-435 melanoma
Experiment: NCI-60 one-dose screen, 48 h (100 = growth as untreated, 0 = no growth, -100 = all killed)
Conditions: 10 µM

Row | Compound | growth
1 | COc1ccc(-c2onc(N)c2-c2cc(OC)c3c(c2)OCO3)cc1 | -24.1% (active)
2 | C[C@]12CC[C@@H]3c4ccc(O)cc4CC[C@H]3[C@@H]1CC[C@@H]2NS(=O)(=O)c1ccc(C(F)(F)F)cc1 | 22.3%
3 | O=C(CSc1nnc(-c2ccc(Cl)cc2)o1)Nc1ccc(C(=O)/C=C/c2ccc(Cl)cc2)cc1 | 98.1%
4 | Cc1cc(CCNC=O)c(C)c2c1sc1ccccc12 | 94.5%
5 | COc1cc2cc(Oc3ccc(NC(=O)c4ccc(Cl)c(C(F)(F)F)c4)cc3)c(C)nc2cc1OC | 25.7%
6 | CC(C)(C)c1ccc(S(=O)(=O)N[C@H]2CC[C@H]3[C@@H]4CCc5cc(O)ccc5[C@H]4CC[C@]23C)cc1 | 30.4%
7 | COc1cc2cc(Oc3ccc(NC(=O)c4cccc(C(F)(F)F)c4)cc3)c(C)nc2cc1OC | 24.5%
8 | COc1ccc(/C=C2\CCCC3=C2NC(N)=NC3c2ccc(OC)c(OC)c2)cc1OC (configuration not stated) | 30.8%
9 | Cc1c(Cl)cccc1NC(=O)CN1CCOCC1 | 98.7%
10 | CC(C)(C)OC(=O)N1CCc2c(sc3ncnc(N/N=C/c4ccc(Br)cc4)c23)C1 | -20.4% (active)
11 | CCCCc1oc2ccccc2c1C(=O)c1cc(I)c(OCCN(CC)CC)c(I)c1 | -56.2% (active)
12 | CCc1c2c(nc3ccc(OC(=O)N4CCC(N5CCCCC5)CC4)cc13)-c1cc3c(c(=O)n1C2)COC(=O)[C@]3(O)CC | 34.2%
13 | NS(=O)(=O)Oc1ccc(-c2ccc3sccc3c2)cc1 | 104%
14 | O=C(Nc1ccc(OS(=O)(=O)c2ccccc2)cc1)C1CCCCC1 | 100%
15 | S=c1cnc2ccccc2[nH]1 | 101%
16 | COc1cc(-c2nn(-c3cccc(NC(=O)NCCNC(=O)c4cccc(C(F)(F)F)c4)c3)cc2-c2ccncc2)ccc1Cl | -41.6% (active)
17 | C[C@@H](O)[C@H]1C(=O)N2C(C(=O)O)=C(SCCN=CN)C[C@H]12 | -9.18% (active)
18 | CC[C@@H](C(=O)[C@@H](C)[C@@H](O)[C@H](C)[C@@H]1O[C@@H]([C@@H](CC)C(=O)O)CC[C@@H]1C)C1O[C@]2(C=CC(=O)[C@]3(CC[C@@](C)([C@H]4CC[C@](O)(CC)[C@H](C)O4)O3)O2)[C@H](C)C[C@@H]1C (some centres not stated) | 21%
19 | CCC(c1ccc(OC)cc1)C(CC)c1ccc(O)c(CN2CCN(C)CC2)c1 (configuration not stated) | 33.5%

Row | Compound | growth
20 | COc1ccc(C(=O)N2C=Cc3ccccc3C2C#N)cc1 (configuration not stated) | 72.3%
21 | Cc1cc(SC#N)cc(C(C)(C)C)c1O | 107%
22 | COc1ccc(-c2n[nH]nc2-c2cc(OC)c3c(c2OC)OCO3)cc1 | -12.3% (active)
23 | CN1C(C(=O)Nc2ccccn2)=C(O)c2sc(Cl)cc2S1(=O)=O | 97.6%
24 | Clc1ccc2c(c1)C(N1CCNCC1)=Nc1ccccc1O2 | 28.9%
25 | CC(C)(C)c1ccc(S(=O)(=O)N[C@H]2CC[C@H]3[C@@H]4CCc5cc(O)c([N+](=O)[O-])cc5[C@H]4CC[C@]23C)cc1 | 80.3%
26 | COc1cc(-c2csc(NC(=O)Nc3ccc(Cl)c(C(F)(F)F)c3)n2)cc(OC)c1OC | -7.7% (active)
27 | Brc1ccc2c(c1)-c1ccccc1C1=NCCN12 | 1.68% (active)
28 | CC(C)N(CCOc1cccc(-c2nc3sccn3c2-c2ccnc(S(C)(=O)=O)n2)c1)C(C)C | 86.1%
29 | Cc1ccc(/C=C/C(=O)C(=O)/C=C/c2ccc(C)cc2)cc1 | 76.9%
30 | O=C(Nc1cc(Cl)cc2c1-c1ccc(Cl)cc1C2O)C(Cl)Cl (configuration not stated) | 79.2%
31 | COc1cc(Cc2cc(-c3ccccc3)n[nH]c2=O)cc(OC)c1OC | 11%
32 | Cc1cc(C(C#N)c2ccc(Cl)cc2)c(Cl)cc1NC(=O)c1cc(I)cc(I)c1O (configuration not stated) | 55.7%
33 | C/C=C/C1=CN2C(=O)c3cc(OC4OC(C)C(NC)C(C)(O)C4O)c(C)c(O)c3N=C[C@@H]2C1 (some centres not stated) | -77% (active)
34 | CNC(=O)c1c(I)c(NC(C)=O)c(I)c(C(=O)O)c1I | 103%
35 | COc1ccc(Nc2cnc3cc(NS(=O)(=O)c4ccc(C)cc4)ccc3n2)cc1 | 4.57% (active)
36 | COc1cc(-c2nn(-c3ccc(NC(=O)NCCCNC(=O)c4ccccc4)cc3)cc2-c2ccncc2)ccc1Cl | 2.49% (active)
37 | OCC1OC(n2ccc3c(NO)ncnc32)C(O)C1O (configuration not stated) | -54.5% (active)

Source: PubChem BioAssay (NCI)
